Compounds with a hit are over-represented: about 5.9% of the library has one in this group of screens.
ATXN2 expr inh: ATXN2 expression inhibition. AID 1745845. HEK-293 ATXN2-luciferase reporter, luminescence, 24 h. 360,000 tested, 0.72% active. Potency, µM (highest dose often 57 µM), for inactives: at the top dose activity change, negative = inhibition, usual class: inhibitors; note: % is set by controls: 0 for no effect and ±100 for the full control effect; nearly all actives have a fitted effect of over 55% in size
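ATXN2-luciferase reporter cells (luciferase flanked by upstream and downstream ATXN2 gene portions) were treated 24 h at 37 °C with compounds at up to 57 uM. SteadyGlo luminescence gave expression; GF-AFC fluorescence gave viability.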
TGFb SMAD3 inh: TGF-b pathway inhibition. HepG2 CAGA-GFP TGF-b/SMAD3 reporter, GFP fluorescence, 18 h; TGF-beta stimulated, 500 pg/mL final. Potency, µM (titrated, usually from 46.1 µM), without a hit: top-dose activity, negative = inhibition, hits mostly inhibitors. 410,000 tested, 1.2% active; note: % is set by controls: 0 for no effect and ±100 for the full control effect; nearly all actives have a fitted effect of over 65% in size
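Using HEPG2 CAGA-GFP reporter cells at 1000 cells/well, we pinned test compounds, stimulated with recombinant TGF-beta (500 pg/mL final) and measured total well GFP after 18 h.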
HepG2 tox: HepG2 cytotoxicity, counter-screen for TGF-b inhibitors. Potency, µM (doses to about 46.1 µM), without a hit: at the highest dose activity change, negative = cytotoxicity, usual class: cytotoxic. AID 588856. HepG2 CAGA-GFP viability, ATP luminescence, 18 h. 410,000 tested, 0.76% active
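HepG2 CAGA-GFP cells (1000/well, DMEM with 1% FBS) received compound, then TGF-beta at 500 pg/mL final, and were incubated 18 hours at 37 degrees C. Viability was read by CellTiter-Glo luminescence. Media-only wells were set as complete cell-killing and DMSO as no toxicity.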
KB-3-1 tox: kills parental KB-3-1 adenocarcinoma cells. 400,000 tested, 1.4% active. KB-3-1 viability, CellTiter-Glo ATP luminescence, 72 h. Potency, µM (top dose mostly 46.1 µM), hits mostly cytotoxic. AID 1347075; note: % is set by controls: 0 for no effect and ±100 for the full control effect; nearly all actives have a fitted effect of over 60% in size
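Parental KB-3-1 adenocarcinoma cells in phenol-red-free DMEM with 10% FBS were pin-treated with compounds at several concentrations, incubated 72 h at 37 °C, and viability read by CellTiter-Glo luminescence; concentration-effect curves were fitted after normalization.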
ATXN viability: cell viability loss in ATXN counter-screen. AID 651635. Potency, µM (series often up to 56.7 µM), most hits filed as cytotoxic. 400,000 tested, 0.49% active. S2 cells (HEK-293 line with an ATXN2-luciferase reporter) viability, CellTiter-Fluor protease fluorescence, 24 h; note: nearly all actives have a fitted effect of over 40% in size
KB-V1 MDR tox: kills drug-selected multidrug resistant KB-V1 cells | AID 1347076 | Potency, µM (titrated, usually from 46.1 µM), most hits filed as cytotoxic | KB-V1 MDR cells viability, CellTiter-Glo, 72 h | 400,000 tested, 3.4% active; note: % is set by controls: 0 for no effect and ±100 for the full control effect; nearly all actives have a fitted effect of over 60% in size
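KB-V1 cells (P-gp-expressing MDR subline of KB-3-1) in phenol-red-free DMEM with 10% FBS were exposed to library compounds over a concentration series for 72 h at 37 degrees C. Viability read by CellTiter-Glo luminescence; concentration-effect curves fitted after normalization.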
* = called active by the depositor; i = inactive; u = inconclusive; x = no result given; [ ] = another dose, or the depositor's remark. Calls come from the whole dose curve; as a rule, active = well fitted curve in the direction sought with a large enough effect; inconclusive = small, poorly fitted or top-dose-only effect, or another doubt; inactive = no such curve, though single readings can be large; an effect the other way counts as inactive or inconclusive. Potency is the fitted concentration of half-maximal effect.

SMILES	ATXN2 expr inh	TGFb SMAD3 inh	HepG2 tox	KB-3-1 tox	ATXN viability	KB-V1 MDR tox
COc1ccc(OC)c2cc3ccccc3cc12	17.8µM*	-6.5%	-7.4%	i	x	i
O=c1cc(CN2CCN(c3ccc(Cl)c(Cl)c3)CC2)c2c(ccc3ccccc32)o1	1.8%	-23.5%	-14.2%	i	i	i
O=[N+]([O-])c1ccccc1-c1ccc(/C=N/n2cnnc2)o1	2.6%	-17.8%	-3.4%	i	i	u
Cc1ccc2c(c1)N(CC(=O)NC1CCC(C)CC1)C(=O)CO2 (stereo not given)	18.1%	1.3%	-5.7%	i	i	i
O=C1C2C3C=CC(C3)C2C(=O)N1c1ccc2c(c1)CCC2 (stereo not given)	5.6%	-11.3%	-18.2%	i	i	18.4µM*
C=C[C@@H]1[C@@H](C)[C@H](C)C(=O)C([C@H](O)C(C)C)[C@@H]1C (stereo not given in full)	x	2.7%	5.0%	x	x	x
O=C(CN(C1CC1)S(=O)(=O)c1ccc(S(=O)(=O)N2CCCCCC2)cc1)Nc1ccccc1	u	-29.1%	-7.8%	i	i	i
O=C1c2ccccc2C(=O)c2[nH]c(=O)[nH]c21	u	1µM*	1.41µM*	5.17µM*	x	10.3µM*
C[C@H]1CCCCO[C@H](CN(C)C(=O)C2CCCCC2)[C@@H](C)CN([C@@H](C)CO)C(=O)c2cc(NC(=O)NC3CCCCC3)ccc2O1	-4.8%	-2.5%	-21.3%	i	25.1µM*	u
CC(=NNc1nc2ccccc2s1)c1ncccn1	u	0.794µM*	-35.7%	2.31µM*	1.41µM*	1.3µM*
COc1ccc(N2CCN(C(=S)Nc3ccc(C)cc3C)CC2)cc1	-20.9%	-15.2%	6.31µM*	i	i	u
COC(=O)c1ccc(C(=O)OC)c(NC(=O)c2ccc(-c3ccccc3)s2)c1	13.5%	1.4%	-2.0%	i	i	i
CCOC(=O)CSc1nc2ccccc2n1CC(=O)N1CCN(c2ccccc2)CC1	-1.9%	u	-21.4%	i	i	7.31µM*
COc1ccc(OC)c2[nH]c(=O)c(CCNC(=O)c3ccc(S(=O)(=O)N4CCCCC4)cc3)cc12	-7.0%	u	-10.1%	i	i	8.2µM*
CCCn1c(N)c(C(=O)CSc2nnc(Cc3ccccc3)o2)c(=O)n(C)c1=O	-34.1%	-11.7%	-37.5%	i	u	10.3µM*
O=C(NC(c1ccc(F)cc1)c1cnccn1)C1CCN(CCOc2ccc(Cl)cc2Cl)CC1 (stereo not given)	u	u	-34.1%	i	u	i
O=C(Cn1c(-c2cccs2)cc2ccccc21)N1CCN(c2ccccc2F)CC1	4.4%	-22.7%	-19.8%	i	i	i
O=C(NCc1ccccc1F)c1ccc(S(=O)(=O)Nc2cccc(C(F)(F)F)c2)cc1	2.8%	-19.9%	-10.9%	i	i	i
CC1CC(C)(C)CC2(C1)NC(=O)N(CC(=O)NC1CCCc3ccccc31)C2=O (stereo not given)	-0.1%	-20.3%	3.4%	i	i	20.6µM*
COc1ccc(OC)c(NC(=O)Nc2nnc([C@H]3C[C@H](O)[C@@H](CO)O3)s2)c1	7.2%	25.5%	-2.1%	i	i	i
CCc1ccc(C2c3c(-c4cc(C)ccc4O)n[nH]c3C(=O)N2CCO)cc1 (stereo not given)	-17.9%	-11.8%	-19.8%	i	u	i
COc1cc(-c2noc(C)c2C#CCO)cc(OC)c1OC	-1.9%	12.0%	-16.5%	i	i	u
COC(=O)c1cccc(S(=O)(=O)N2CCCC2)c1	0.4%	5.1%	15.3%	i	i	i
Cc1ccc(S(=O)(=O)CCC(=O)c2ccc(F)cc2)cc1	12.4%	u	-97.9%	i	i	i
O=C(COC(=O)c1ccccc1OCCOc1ccccc1)Nc1ccccc1Br	x	5.7%	2.3%	i	x	i
OC(c1cccc(Cl)c1)c1nc(-c2ccc(F)c(Cl)c2)cs1 (stereo not given)	7.1%	u	-59.0%	i	i	i
O=C(Nc1ccc(F)cc1F)c1cc(S(=O)(=O)N2CCCCC2)c[nH]1	-26.7%	13.1%	-18.5%	18.4µM*	u	u
